This is an account of results in PubChem BioAssay.

Active and inactive are the calls of the source.

Experiment [1] can be described thus: compounds binding Alexa647 anti-His antibody – biochemical, small-molecule microarray, 635 nm fluorescence, artefact control for SMM control protein annotation, primary screen (AID 1128).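 Also: score merges feature fluorescence with signal-to-noise for each printed compound spot.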 To be noted: higher = more signal.
For experiment [2], the system named is Human papillomavirus type 1a E7 protein (residues 1-88). The experiment can be described thus: HPV1a E7 small-molecule binders, primary screen, biochemical, small-molecule microarray, residues 1-88, 635 nm (AID 1129). To be noted: small-molecule microarray binding, fluorescence 635 nm; higher = more signal.
Experiment [3] addresses Focal adhesion kinase 1 (Homo sapiens) (UniProt Q05397). The experiment can be described thus: PTK2 protein binding on printed compound slides – biochemical, small-molecule microarray, 635/667 nm fluorescence, BSA, DTT, primary screen (AID 1130).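 Also: composite of spot emission at 667 nm and signal to noise over triplicate slides.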 To be noted: 635 nm fluorescence, higher = more signal.
Experiment [4] deals with Fibrinogen (Alexa647-labelled). In words: Alexa647-fibrinogen binding to printed small molecules – biochemical, small-molecule microarray, 635/667 nm fluorescence, artefact control for SMM control-protein annotation, profiling panel (AID 1131).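 Also: z-score merges 667 nm fluorescence with per-spot signal-to-noise over triplicate slides.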 To be noted: fibrinogen-A647 binding fluorescence, higher = more signal.
Experiment [5] addresses Follistatin (Homo sapiens) (UniProt P19883). In words: FST protein binding to printed compounds – biochemical, small-molecule microarray, 635/667 nm fluorescence, primary screen (AID 1132). To be noted: 635 nm fluorescence, higher = more signal.
Experiment [6] addresses Fibroblast growth factor 2 (Homo sapiens) (UniProt P09038). In words: basic fibroblast growth factor binding to printed compounds – biochemical, small-molecule microarray, 635/667 nm fluorescence, primary screen (AID 1133). The conditions noted are these: FGF2, fluorescence 635/667, higher = more signal.
A short description of experiment [7]: JC-1 mitochondrial potential readout, lung cancer cells – cell-based, A549, JC-1 fluorescence, basal, 24 h, 100 nL, profiling panel (AID 1138).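 Also: A549 lung adenocarcinoma cells under basal conditions with no added stimulus; test concentration not given here.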 To be noted: higher = more signal.
For the next experiment, the system named is Lefty1. In words: Lefty1 protein binding to printed compounds – biochemical, small-molecule microarray, 635/667 nm fluorescence, primary screen (AID 1139). The conditions noted are these: fluorescence 635/667, higher = more signal.
Experiment [8] has as its system wheat germ agglutinin (Triticum aestivum), Alexa647-labelled. The experiment can be described thus: Alexa647-WGA lectin binding to printed small molecules – biochemical, small-molecule microarray, 635/667 nm fluorescence, artefact control for SMM control-protein annotation, profiling panel (AID 1140).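 Also: score merges 667 nm feature emission with signal to noise over triplicate slides.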 The conditions noted are these: WGA-A647 binding, 635 nm fluorescence, higher = more signal.

The target of experiment [9] is Luciferin 4-monooxygenase (Photinus pyralis) (UniProt P08659). In words: inhibition of purified Photinus pyralis luciferase – biochemical, luminescence, purified enzyme, 2006 set, primary screen (AID 1141).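 Also: cell-free assay with purified firefly luciferase at 100 ng per well in PBS; test concentration not given here.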 The conditions noted are these: purified firefly luciferase, SteadyGlo luminescence, 30 min; higher = more signal, called active from +8 up or from −8 down.
Sequence of Luciferin 4-monooxygenase (Photinus pyralis) (P08659 whole entry, looked up): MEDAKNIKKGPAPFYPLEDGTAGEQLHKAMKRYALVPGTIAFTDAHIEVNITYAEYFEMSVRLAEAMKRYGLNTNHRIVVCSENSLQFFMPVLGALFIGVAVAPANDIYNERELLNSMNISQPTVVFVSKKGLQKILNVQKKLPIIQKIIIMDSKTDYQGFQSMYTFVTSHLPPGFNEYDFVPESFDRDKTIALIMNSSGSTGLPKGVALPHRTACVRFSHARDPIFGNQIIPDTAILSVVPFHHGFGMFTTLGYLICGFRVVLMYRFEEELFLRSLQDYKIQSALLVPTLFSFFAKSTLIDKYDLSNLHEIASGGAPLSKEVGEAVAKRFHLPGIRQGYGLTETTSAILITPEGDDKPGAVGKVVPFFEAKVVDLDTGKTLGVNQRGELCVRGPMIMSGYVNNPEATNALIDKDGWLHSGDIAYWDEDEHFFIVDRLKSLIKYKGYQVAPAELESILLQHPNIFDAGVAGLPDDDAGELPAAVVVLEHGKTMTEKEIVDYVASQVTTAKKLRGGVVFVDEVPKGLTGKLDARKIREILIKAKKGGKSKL

Sequence of Focal adhesion kinase 1 (Homo sapiens) (Q05397 whole entry, looked up): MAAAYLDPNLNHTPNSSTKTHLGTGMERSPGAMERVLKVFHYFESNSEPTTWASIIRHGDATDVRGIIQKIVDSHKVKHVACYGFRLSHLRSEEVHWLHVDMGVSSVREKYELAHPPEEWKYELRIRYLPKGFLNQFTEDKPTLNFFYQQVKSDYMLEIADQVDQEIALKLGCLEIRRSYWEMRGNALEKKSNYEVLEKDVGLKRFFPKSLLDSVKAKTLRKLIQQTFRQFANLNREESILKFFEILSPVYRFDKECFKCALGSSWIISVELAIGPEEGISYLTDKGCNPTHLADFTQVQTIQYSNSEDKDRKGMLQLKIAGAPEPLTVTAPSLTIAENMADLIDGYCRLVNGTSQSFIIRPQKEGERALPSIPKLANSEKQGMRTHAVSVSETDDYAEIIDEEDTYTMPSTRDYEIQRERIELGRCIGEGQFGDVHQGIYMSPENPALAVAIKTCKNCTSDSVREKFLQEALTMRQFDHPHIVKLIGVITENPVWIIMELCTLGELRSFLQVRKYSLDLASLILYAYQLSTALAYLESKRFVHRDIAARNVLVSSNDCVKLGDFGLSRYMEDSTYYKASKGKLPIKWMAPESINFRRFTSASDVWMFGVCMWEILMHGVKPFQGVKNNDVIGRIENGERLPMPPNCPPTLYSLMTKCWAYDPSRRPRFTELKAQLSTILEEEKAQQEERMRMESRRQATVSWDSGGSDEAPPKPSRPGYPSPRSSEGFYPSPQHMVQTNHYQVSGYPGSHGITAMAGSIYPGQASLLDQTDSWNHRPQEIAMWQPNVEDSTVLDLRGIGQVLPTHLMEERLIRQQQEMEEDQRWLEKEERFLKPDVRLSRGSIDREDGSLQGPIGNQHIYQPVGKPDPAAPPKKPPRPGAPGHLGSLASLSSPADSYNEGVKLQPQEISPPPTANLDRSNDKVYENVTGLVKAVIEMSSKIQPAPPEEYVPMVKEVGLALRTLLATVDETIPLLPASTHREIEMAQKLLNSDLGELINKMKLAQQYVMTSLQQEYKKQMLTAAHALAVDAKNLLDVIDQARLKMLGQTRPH
Sequence of Follistatin (Homo sapiens) (P19883 whole entry, looked up): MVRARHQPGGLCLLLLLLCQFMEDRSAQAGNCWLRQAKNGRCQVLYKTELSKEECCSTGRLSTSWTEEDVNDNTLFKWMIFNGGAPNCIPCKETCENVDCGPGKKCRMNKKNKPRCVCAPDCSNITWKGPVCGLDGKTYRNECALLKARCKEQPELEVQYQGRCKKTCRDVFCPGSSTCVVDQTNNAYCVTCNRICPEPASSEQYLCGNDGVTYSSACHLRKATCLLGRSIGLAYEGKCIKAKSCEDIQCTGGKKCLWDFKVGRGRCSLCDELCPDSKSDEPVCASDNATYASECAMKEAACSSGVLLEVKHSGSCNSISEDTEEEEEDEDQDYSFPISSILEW
Sequence of Fibroblast growth factor 2 (Homo sapiens) (P09038 whole entry, looked up): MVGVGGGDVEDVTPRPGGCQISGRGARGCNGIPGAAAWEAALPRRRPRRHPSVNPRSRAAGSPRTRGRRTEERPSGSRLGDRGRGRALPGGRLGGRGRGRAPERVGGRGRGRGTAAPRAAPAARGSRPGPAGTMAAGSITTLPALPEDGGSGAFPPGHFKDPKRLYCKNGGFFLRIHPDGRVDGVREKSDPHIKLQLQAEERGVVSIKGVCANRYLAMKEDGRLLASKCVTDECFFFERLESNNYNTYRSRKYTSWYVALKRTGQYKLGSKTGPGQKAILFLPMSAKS

As to `COc1ccc(O[C@H]2C=C[C@@H](c3ccccc3)O[C@@H]2COC(=O)CCC(C)=NOC[C@@H](O)[C@H]2O[C@@H]3OC(C)(C)O[C@@H]3[C@H]2O)cc1`, the composite z-score in [1] is 0.977; in experiment [2] it was 0.835; in experiment [3], 0.179; in experiment [4] it was 0.536; in experiment [5], 0.697; in experiment [6], 0.439. Also, the composite z-score with Lefty1 was 0.334; in experiment [8] it was -0.13. Besides, the z-score in [7] is -0.206; in [9], 0.302 (inactive).

Take `CC(C)(C)N1C(=O)[C@H]2[C@H]3[C@H](O)[C@H](O)CC(=O)[C@H]3CC[C@H]2C1=O`: the composite z-score was 0.875 in [1]; 0.496 in experiment [2]; -0.246 in [3]; 0.584 in experiment [4]; 0.558 in [5]; 0.399 in experiment [6]. The composite z-score with Lefty1 worked out at 0.407; in experiment [8] it was 0.0902. Moreover, the z-score in [7] is -0.714; in experiment [9], 0.206 (inactive).

Consider `COc1ccc(O[C@@H]2[C@H](O)CO[C@@H]2C=Cc2ccccc2)cc1`, for which the composite z-score in [1] is -0.198; in experiment [2], -0.222; in [3] it was 0.166; in [4], -0.223; in experiment [5], 0.409; in experiment [6], 0.758. In addition, the composite z-score is 0.397 in the experiment on Lefty1 and -0.124 in experiment [8]. Moreover, the z-score in [7] was -0.464; in experiment [9], -0.451 (inactive).

In the case of `CC1O[C@H]2C3=C(C(=O)[C@@H]4O[C@@H]4[C@H]3O)[C@@H]1C1[C@@H](C)OC=C3[C@H](O)C4O[C@@H]4C(=NOCc4ccccc4)[C@]312` (stereo not given in full), the composite z-score in [1] was 0.331; in experiment [2], -0.492; in [3], -0.0962; in experiment [4], -1.18; in experiment [5], -0.117; in experiment [6], 0.468. The composite z-score with Lefty1 was 0.16; in experiment [8], -0.911. Besides, the z-score in [7] was 0.476; in [9], -0.399 (inactive).

Consider `CCOC(=O)[C@H](CC(C)C)NC(=O)CCC1CC(OC(=O)NCc2cccc3ccccc23)CC2(CCCC(COC(=O)NCc3ccncc3)O2)O1` (stereo not given in full), for which the composite z-score worked out at 0.894 in [1]; 1.19 in experiment [2]; 0.0121 in experiment [3]; 0.839 in [4]; 0.768 in [5]; 1.58 in experiment [6]. Further, the figures for the composite z-score (in the experiment with Lefty1; in experiment [8]) were 1.01 and 0.725, respectively. Further, the z-score in experiment [7] was 1.42; in [9] it was 0.301 (inactive).

On to `CCN1C(=O)[C@H]2[C@H]3[C@H](O)[C@H](O)CC(=O)[C@H]3CC[C@H]2C1=O`, for which the composite z-score in experiment [1] worked out at 0.463; in experiment [2], 0.809; in experiment [3], 0.0493; in experiment [4], 0.861; in [5], 0.486; in experiment [6], 0.485. Besides, the figures for the composite z-score (with Lefty1; in experiment [8]) were 0.559 and 0.145, respectively. The z-score in experiment [7] is -0.335; in [9], -0.371 (inactive).

For the compound `COC(=O)CC=C[C@@H](C)[C@@H](C=NO[C@H](C)c1cn([C@@H]2COC[C@H]2O)nn1)NS(=O)(=O)c1ccc(C)cc1`, the composite z-score was 1.41 in experiment [1]; -0.0194 in experiment [2]; -0.217 in experiment [3]; 0.533 in experiment [4]; 1.08 in [5]; 0.845 in [6]. The composite z-score stood at 1.26 in the experiment on Lefty1 and 0.521 in experiment [8]. For the same compound, the z-score in experiment [7] is 0.109; in experiment [9] it was 0.316 (inactive).

For `CO[C@@H]1COC(=O)CC=C[C@@H](C)[C@@H]2C=C[C@H](O)[C@@H](COC(=O)CC=C[C@H]1C)O2`, the composite z-score in experiment [1] was -0.143; in experiment [2], -1.07; in experiment [3] it was -0.649; in experiment [4], -0.616; in experiment [5], 1.45; in experiment [6] it was 1.3. The composite z-score with Lefty1 is 1.66; in experiment [8], -0.448. The z-score is 1.81 in [7] and -1.35 (inactive) in experiment [9].

Consider `CC(CCC(=O)OC[C@H]1O[C@H](C#Cc2ccccc2)C=C[C@@H]1Oc1ccc(C)cc1)=NO[C@H](C)c1cn([C@H](CO)Cc2ccccc2)nn1`, for which the composite z-score was 0.126 in experiment [1]; 0.921 in [2]; 0.648 in experiment [3]; 0.856 in [4]; 0.6 in experiment [5]; 0.52 in [6]. The values for the composite z-score (in the experiment on Lefty1; in [8]) were 0.724 and 0.442, respectively. Also, the z-score in experiment [7] is 0.6; in [9], -0.085 (inactive).

With `CC(C)(C)N1C(=O)[C@H]2[C@H]3[C@H](O)C=CC(=O)[C@@H]3CC[C@H]2C1=O`, the composite z-score in [1] is 0.204; in experiment [2], 0.025; in experiment [3] it was -0.258; in experiment [4], 0.347; in experiment [5], 0.39; in experiment [6], 0.255. The composite z-score in the experiment with Lefty1 came to 0.461; in [8], 0.0896. Moreover, the z-score in [7] is 0.109; in experiment [9], -0.753 (inactive).

For the compound `Cc1cc2c(nc1C)CCCCN2CC(C)ON=C1[C@H]2CCn3c(=O)n(-c4ccccc4)c(=O)n3[C@H]2[C@H](O)[C@@H]2O[C@H]12` (stereo not given in full), the composite z-score in experiment [1] is 0.761; in experiment [2], -0.0951; in experiment [3] it was -0.0065; in [4], 0.7; in [5] it was 0.7; in experiment [6], 0.875. The composite z-score in the experiment with Lefty1 was determined as 1.31; in experiment [8] it was 1. Moreover, the z-score in experiment [7] was -0.196; in experiment [9] it was -0.661 (inactive).

For the compound `C=C(C)C(=O)OCC1CN2[C@@H](CC[C@@H](C)[C@@H]2c2ccc(Br)cc2)C(=O)O1` (stereo not given in full), the composite z-score in experiment [1] turned out to be 0.0797; in experiment [2], 0.281; in [3], 1.64; in experiment [4], 0.794; in [5] it was 0.196; in experiment [6] it was 0.192. Besides, the values for the composite z-score (in the experiment with Lefty1; in experiment [8]) were 0.452 and 0.0513, respectively. The z-score is 0.717 in [7] and -0.0906 (inactive) in experiment [9].

As for `CCOC(=O)[C@H](CC(C)C)NC(=O)CCC1CC(OC(=O)NCc2cccc3ccccc23)CC2(CCCC(COC(=O)NCc3cccc(C(F)(F)F)c3)O2)O1` (stereo not given in full), the composite z-score was -0.206 in [1]; 0.492 in experiment [2]; -0.0868 in [3]; 0.52 in [4]; 0.312 in [5]; 0.231 in experiment [6]. Also, the composite z-score in the experiment with Lefty1 turned out to be 0.42; in experiment [8] it was 0.0501. Besides, the results for the z-score in experiment [7] and in [9] were 0.841 and 0.421 (inactive), respectively.

In the case of `CCOC(=O)[C@H](CC(C)C)NC(=O)CCC1CC(OC(=O)NCCc2ccc(F)cc2)CC2(CCCC(COC(=O)NCCc3ccccc3OC)O2)O1` (stereo not given in full), the composite z-score was found to be 1.35 in [1]; 0.903 in experiment [2]; 0.0376 in [3]; 0.956 in [4]; 0.236 in experiment [5]; 0.399 in [6]. In addition, the composite z-score stood at 0.522 in the experiment on Lefty1 and 0.0393 in [8]. Also, the z-score in experiment [7] was 0.848; in experiment [9], 0.109 (inactive).

Turning to `C=CC[C@@H]1C=C[C@H](ON=C[C@@H](C)[C@H](OCc2ccccc2)C(C)C)[C@@H](CO)O1`, the composite z-score is -0.304 in experiment [1]; -0.324 in experiment [2]; -0.472 in experiment [3]; -1.67 in experiment [4]; -0.386 in experiment [5]; -0.178 in [6]. Also, the values for the composite z-score (in the experiment on Lefty1; in experiment [8]) were 0.521 and -0.0625, respectively. The values for the z-score in experiment [7] and in experiment [9] were -0.922 and 0.888 (inactive), respectively.

Consider `C[C@@H](c1ccccc1)N1C(=O)[C@H]2[C@H]3[C@H](O)[C@H](O)CC(=O)[C@H]3CC[C@H]2C1=O`, for which the composite z-score in [1] came to 0.335; in experiment [2] it was 0.654; in experiment [3] it was 0.336; in experiment [4], 0.747; in [5] it was 0.213; in experiment [6], 0.284. Besides, the values for the composite z-score (in the experiment with Lefty1; in [8]) were 0.134 and 0.0458, respectively. In addition, the z-score was 0.911 in experiment [7] and -1.36 (inactive) in experiment [9].
